Compound activity from PubChem BioAssay.
ST2 inh – blocks human ST2 binding to IL-33; Q01638; AlphaLISA ST2-Fc/biotin-IL-33 interaction, 1 h; inhibition, % for hits at 17 µM; 2.3% of 78,000 active; in the data active means inhibition above about 30%
Target sequence (Q01638 whole entry, looked up): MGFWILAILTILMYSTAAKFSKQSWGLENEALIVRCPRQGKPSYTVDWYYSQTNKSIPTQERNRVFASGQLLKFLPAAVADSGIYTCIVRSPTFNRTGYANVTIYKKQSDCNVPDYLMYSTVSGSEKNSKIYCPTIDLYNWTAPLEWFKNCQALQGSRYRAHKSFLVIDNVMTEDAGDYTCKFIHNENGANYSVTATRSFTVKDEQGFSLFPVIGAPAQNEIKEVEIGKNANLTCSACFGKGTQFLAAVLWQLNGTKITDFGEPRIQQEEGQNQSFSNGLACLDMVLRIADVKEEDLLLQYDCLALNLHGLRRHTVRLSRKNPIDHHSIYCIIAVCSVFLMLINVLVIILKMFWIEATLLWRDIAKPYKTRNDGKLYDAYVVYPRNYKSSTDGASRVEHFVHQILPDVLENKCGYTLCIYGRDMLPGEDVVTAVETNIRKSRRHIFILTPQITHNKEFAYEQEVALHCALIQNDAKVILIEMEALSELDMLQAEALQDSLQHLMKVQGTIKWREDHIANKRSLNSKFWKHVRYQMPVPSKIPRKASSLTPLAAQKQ
The depositor's hits bear a star; i = inactive; ! = not active in a repeat. Many of the other results were omitted from the sample, so hits are more common in it than they were.

SMILES | ST2 inh
COc1cccc(/C=C2/C(=O)NN(c3ccc(C)c(Cl)c3)C2=O)c1 | i
CNCC(=O)N[C@H]1CCN2C(=O)c3cc(-c4ccc(OC)cc4OC)ccc3NC(=O)[C@@H]2C1 | i
O=C(NCC1(O)CCCNCC1)c1ccc(=O)[nH]c1 (stereo not drawn) | i
O=C(N[C@H]1CCN2C(=O)N(c3ccc(OC(F)(F)F)cc3)C(=O)[C@@H]2C1)c1ccncc1 | i
O=C1/C(=C/C=C/c2ccco2)CC/C1=C\C=C\c1ccco1 | 96%*
COc1ccc(/C=C(\C)c2nc(C)c(-c3ccccc3)c(=O)[nH]2)cc1 | i
COc1cc(/C=C/c2ccc3cccc(O)c3n2)cc(Cl)c1OC | 34%*
COc1ccc(C=C2C(=O)OC3(CCCCC3)OC2=O)cc1O | i
Cc1nc2ccccc2c2c1C(=O)N(c1ccc3c(c1)OCO3)C2=O | 51%*
O=c1/c(=C/c2cccs2)sc2nnc(-c3ccccc3Cl)n12 | i
Cc1oc(-c2ccc(Cl)cc2)nc1CSCC(=O)NCCC(C)C | i
CN1CCN(C(=O)CN2C(=O)S/C(=C\c3ccc(Cl)cc3)C2=O)CC1 | i
Cc1ccn2c(NC(=O)c3ccccc3F)c(-c3ccccc3)nc2c1 | i
Cc1ccc(C(=O)N2CCOCC2)cc1Br | i
COc1cc(C2C3CCCC=C3C(C#N)=C(N)C2(C#N)C#N)cc(OC)c1OC (stereo not drawn) | i
Cc1ccc(-n2c(CN3CCN(S(=O)(=O)c4ccc(C(C)(C)C)cc4)CC3)nc3cccnc32)cc1 | i
O=C(O)c1cc2c3c(c1)C1C=CCC1C(c1ccccc1F)N3CC1CC=CC21 (stereo not drawn) | i
CC(C)Cc1cc(CN2C[C@H]3C[C@H](O)[C@H](O)C[C@H]3C2)[nH]n1 | i
COc1ccc(C2CC(=O)C3=C(C2)Nc2ccccc2NC3c2ccc(C)o2)cc1 (stereo not drawn) | i
COc1ccc(NC2=CC(=NS(=O)(=O)c3ccc(C)cc3)c3ccccc3C2=O)cc1 | 92%*
COc1ccc(C2(C(=O)N3CCC4(CN(C)C(=O)O4)C3)CCCC2)cc1 (stereo not drawn) | i
Cn1cc(CN(Cc2ccc(S(C)(=O)=O)cc2)C2CC2)cn1 | i
COc1cc(/C=C2/C(=O)NN(c3ccc(Cl)cc3)C2=O)cc(OC)c1O | 30%*
O=C(CCCN1C(=O)c2cccc3cccc(c23)C1=O)Nc1cccnc1 | i
CCOC(CCNC(=O)c1cc2cc3ccc(OC)cc3nc2s1)OCC | i
SMILES | ST2 inh
Cc1nnc2n1N=C(c1ccc(Cl)cc1)CS2 | 39%*!
Cc1cccc(NC(=O)c2ccc([N+](=O)[O-])cc2Cl)c1 | 31%*
CC(C)Cc1cc(C(=O)NC(Cn2ccnc2)c2ccccc2)n(C)n1 (stereo not drawn) | i
COc1ccc(F)c(-c2c[nH]c(=O)[nH]c2=O)c1 | i
CC(=O)c1ccc(NC(=O)c2cc(-c3ccco3)on2)cc1 | i
O=c1oc(-c2cccs2)nc2sc3c(c12)CCC3 | i
Oc1ccc(/C=C/c2ccc(/C=C/c3ccc(O)cc3)c(Br)c2)cc1 | i
CCN1C(=O)/C(=C2\SC(N)=NC2=O)c2cc(Br)ccc21 | i
COc1ccc2cc3cc(C(=O)Nc4cccc(Cl)c4)oc3nc2c1 | 36%*
CN(C)c1oc(COc2ccc(Cl)cc2Cl)nc1S(=O)(=O)c1ccccc1 | 36%*
COc1ccc(OCCSCc2nnc(NC(=O)Nc3cccc(OC)c3)s2)cc1 | i
N#Cc1c(-c2ccccc2)c(C#N)c2nc3ccccc3n2c1N | 32%*
CCSc1nc2ccc([N+](=O)[O-])cc2[nH]1 | i
COc1ccc(NC(=O)C(C)(C)Oc2ccc(Cl)cc2)cc1OC | i
COc1cc(/C=C2/OC(=O)c3c2cc(C)[nH]c3=O)ccc1O | i
Cc1ccc(C)c(NS(C)(=O)=O)c1 | i
O=C(NC1CCCC1)c1cc(-c2cccs2)on1 | i
CS(=O)(=O)c1ccc(N2CCN(c3ccccc3)CC2)c([N+](=O)[O-])c1 | i
Cc1ccc(S(=O)(=O)Nc2cccc(C(=O)NN)c2)cc1 | i
Cc1sc2ncnc(SC(C)C(=O)O)c2c1C (stereo not drawn) | i
COc1cc(C2CC(c3ccccc3O)=NN2)ccc1O (stereo not drawn) | 32%*
CCOc1nc(NCCC2=CCCCC2)nc(OCC)n1 | i
CCOC(=O)c1sc2nc(C)nc(Nc3ccc(Cl)cc3)c2c1C | i
Cc1cc(C(=O)N2CCc3c(cc(-c4ccncc4)c(=O)n3CCN3CCCCC3)C2)nn1C | i
COc1ccc(/C=C2\N=C(c3ccc(C)c([N+](=O)[O-])c3)OC2=O)cc1 | i
SMILES | ST2 inh
CCN1CCN(Cc2c(C)[nH]c3c(C)cc(C)cc3c2=O)CC1 | i
O=C(Nc1nc2ccccc2s1)c1ccccc1F | i
CC1(c2ccccc2)CC(C)(C)N2C(=O)C(=O)c3cccc1c32 (stereo not drawn) | 33%*
COc1ccccc1C(=O)N/C(=C\c1ccc2c(c1)OCO2)C(=O)NC(CC(C)C)C(=O)O (stereo not drawn) | i
Cc1ccccc1-n1nc([N+](=O)[O-])c(=NCc2ccc3c(c2)OCO3)n1O | i
CC1=CC[C@@H]2CN(C(=O)c3cccc4nccnc34)C[C@@H]2C1 | i
COc1cccc(-c2ncnn2-c2sc3c(c2C#N)CCCCC3)c1OC | i
O=C(c1cc(O)c(O)c([N+](=O)[O-])c1)c1ccccc1F | i
COc1cccc(NS(=O)(=O)c2ccc3c(c2)CCN3C(=O)C2CC2)c1 | i
O=C(Nc1ccc(S(=O)(=O)N2CCCCCC2)cc1)C1CCCCC1 | i
CN=c1scc(-c2ccc(Cl)cc2)n1C | i
CC(=O)Nc1ccc(OCc2ccccc2)cc1 | i
CCC(CC)n1ncc(C)c1NC(=O)c1cc(C)nc(C)n1 | i
CN1CCN(CC(=O)N2CCCc3c2c(=O)oc2ccc(OCc4ccccc4)cc32)CC1 | 39%*
CCOc1ccc(OCC)c(NC(C)=O)c1 | i
CCCCN(CC)C(=O)c1cccc(OC)c1 | i
COc1cccc(-c2cc(CNS(=O)(=O)NCc3ccccc3)on2)c1 | i
Cc1cccc2oc(-c3cc(N=Cc4ccc([N+](=O)[O-])cc4)ccc3O)nc12 | 30%*
CCOc1cc(CNC(=O)CN2C(=O)C(CC)=C(c3ccc(OC)cc3)S2(=O)=O)ccc1OC | i
O=c1oc2ccc(NS(=O)(=O)c3cccc4ccccc34)cc2s1 | i
COc1ccc(C2=C/C(=C/c3cccc(OC)c3OC)C(=O)O2)c(OC)c1 | 34%*
COc1ccc(/C(N)=N\OC(=O)c2ccc(C)c(C)c2)cc1 | i
CC(C)NC(=O)c1cc(-c2ccc(Cl)c(Cl)c2)on1 | i
O=C(O)c1cccc(NC(=O)c2cccc(S(=O)(=O)Nc3ccc(Cl)cc3)c2)c1 | i
Cc1ccc(C2C(C#N)=C(N)OC3=C2C(=O)CCC3)o1 (stereo not drawn) | i
CN(Cc1cnn(-c2ccc(F)cc2)c1)Cc1nc(-c2cnccn2)no1 | i
C(=Nc1cc(-c2ccccc2)nn1-c1ccccc1)c1cccnc1 | 33%*
CCC(C)N(Cc1sccc1C)C(=O)CC1CCOCC1 (stereo not drawn) | i
Cc1cccnc1[C@H](C)NC(=O)Cc1ccc(-n2nnnc2C)cc1 | i
COc1ccc2cc3cc(C(=O)Nc4ccc(F)cc4Cl)oc3nc2c1 | i
